# Test results from article PMC11006913.
# How the values were obtained:
# Assay in all cases: PBM; 200 nM protein, PBS
# Conditions in all cases: dsDNA, one strand shown
# NKX2-5 [1] = molecular target: NKX2-5 (Homo sapiens, UniProt P52952 125-210, R139K)
# NKX2-5 [2] = molecular target: NKX2-5 (Homo sapiens, UniProt P52952 125-210)
# NKX3-2 [3] = molecular target: NKX3-2 (Homo sapiens, UniProt P78367 192-278, P234S)
# NKX3-2 [4] = molecular target: NKX3-2 (Homo sapiens, UniProt P78367 192-278)
# Sequence of NKX3-2 (Homo sapiens, UniProt P78367 192-278) (P78367 192-278): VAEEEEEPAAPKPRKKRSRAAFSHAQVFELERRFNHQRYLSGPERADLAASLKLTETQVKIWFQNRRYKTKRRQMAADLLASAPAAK
# NKX2-6 = molecular target: T1, NKX2-6 (Homo sapiens, UniProt A6NCS4 118-204, F151L)
# T1 sequence: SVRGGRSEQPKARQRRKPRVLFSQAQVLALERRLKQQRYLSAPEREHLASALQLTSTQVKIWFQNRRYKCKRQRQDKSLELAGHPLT
# PITX2 = PITX2 (Homo sapiens, UniProt Q99697 72-157)
# Sequence of NKX2-5 (Homo sapiens, UniProt P52952 125-210) (P52952 125-210): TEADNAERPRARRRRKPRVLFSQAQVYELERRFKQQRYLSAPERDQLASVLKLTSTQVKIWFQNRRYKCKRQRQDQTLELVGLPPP
# Sequence of NKX2-5 (Homo sapiens, UniProt P52952 125-210, R139K) (P52952 125-210 R139K): as the sequence (P52952 125-210) above, with R15K counted along it
# Sequence of NKX3-2 (Homo sapiens, UniProt P78367 192-278, P234S) (P78367 192-278 P234S): as the sequence (P78367 192-278) above, with P43S counted along it
sequence,measurement,setting,value
CCCTTAAC,binding signal,NKX2-5 [1],"10.9 upbm affinity estimate (log intensity, higher = more binding, comparable within an allelic series)"
same,binding signal,NKX2-5 [2],"10.8 upbm affinity estimate (log intensity, higher = more binding, comparable within an allelic series)"
CGGCGTAC,binding signal,NKX2-5 [1],"8.9 upbm affinity estimate (log intensity, higher = more binding, comparable within an allelic series)"
same,binding signal,NKX2-5 [2],"8.89 upbm affinity estimate (log intensity, higher = more binding, comparable within an allelic series)"
ATCCTTAG,binding signal,NKX2-5 [1],"10.5 upbm affinity estimate (log intensity, higher = more binding, comparable within an allelic series)"
same,binding signal,NKX2-5 [2],"10.5 upbm affinity estimate (log intensity, higher = more binding, comparable within an allelic series)"
AAAGTGCC,binding signal,NKX2-5 [1],"11.6 upbm affinity estimate (log intensity, higher = more binding, comparable within an allelic series)"
same,binding signal,NKX2-5 [2],"11.7 upbm affinity estimate (log intensity, higher = more binding, comparable within an allelic series)"
ATAAGATG,binding signal,NKX2-5 [1],"10.5 upbm affinity estimate (log intensity, higher = more binding, comparable within an allelic series)"
same,binding signal,NKX2-5 [2],"10.6 upbm affinity estimate (log intensity, higher = more binding, comparable within an allelic series)"
CTCTTATC,binding signal,NKX2-5 [1],"11.5 upbm affinity estimate (log intensity, higher = more binding, comparable within an allelic series)"
same,binding signal,NKX2-5 [2],"11.4 upbm affinity estimate (log intensity, higher = more binding, comparable within an allelic series)"
ACGGTCCA,binding signal,NKX2-5 [1],"8.85 upbm affinity estimate (log intensity, higher = more binding, comparable within an allelic series)"
same,binding signal,NKX3-2 [3],"10.5 upbm affinity estimate (log intensity, higher = more binding, comparable within an allelic series)"
same,binding signal,NKX2-5 [2],"8.85 upbm affinity estimate (log intensity, higher = more binding, comparable within an allelic series)"
same,binding signal,NKX3-2 [4],"10.5 upbm affinity estimate (log intensity, higher = more binding, comparable within an allelic series)"
CGCGCAGC,binding signal,NKX2-5 [1],"8.7 upbm affinity estimate (log intensity, higher = more binding, comparable within an allelic series)"
same,binding signal,NKX2-5 [2],"8.72 upbm affinity estimate (log intensity, higher = more binding, comparable within an allelic series)"
GCAACGCA,binding signal,NKX2-5 [1],"9.03 upbm affinity estimate (log intensity, higher = more binding, comparable within an allelic series)"
same,binding signal,NKX2-5 [2],"8.99 upbm affinity estimate (log intensity, higher = more binding, comparable within an allelic series)"
CCGGGCCA,binding signal,NKX2-5 [1],"9.01 upbm affinity estimate (log intensity, higher = more binding, comparable within an allelic series)"
same,binding signal,NKX2-5 [2],"8.94 upbm affinity estimate (log intensity, higher = more binding, comparable within an allelic series)"
CTGATCAG,binding signal,NKX2-5 [1],"8.97 upbm affinity estimate (log intensity, higher = more binding, comparable within an allelic series)"
same,binding signal,NKX2-5 [2],"8.87 upbm affinity estimate (log intensity, higher = more binding, comparable within an allelic series)"
CCCTTGAC,binding signal,NKX2-5 [1],"11.1 upbm affinity estimate (log intensity, higher = more binding, comparable within an allelic series)"
same,binding signal,NKX2-5 [2],"11.1 upbm affinity estimate (log intensity, higher = more binding, comparable within an allelic series)"
CGCCAGGA,binding signal,NKX2-5 [1],"8.64 upbm affinity estimate (log intensity, higher = more binding, comparable within an allelic series)"
same,binding signal,NKX2-5 [2],"8.64 upbm affinity estimate (log intensity, higher = more binding, comparable within an allelic series)"
ACTGGCCC,binding signal,NKX2-5 [1],"8.91 upbm affinity estimate (log intensity, higher = more binding, comparable within an allelic series)"
same,binding signal,NKX2-5 [2],"8.87 upbm affinity estimate (log intensity, higher = more binding, comparable within an allelic series)"
CACTAAAG,binding signal,NKX2-5 [1],"10.9 upbm affinity estimate (log intensity, higher = more binding, comparable within an allelic series)"
same,binding signal,NKX2-5 [2],"10.8 upbm affinity estimate (log intensity, higher = more binding, comparable within an allelic series)"
CACTGCCG,binding signal,NKX2-5 [1],"9 upbm affinity estimate (log intensity, higher = more binding, comparable within an allelic series)"
same,binding signal,NKX2-5 [2],"8.89 upbm affinity estimate (log intensity, higher = more binding, comparable within an allelic series)"
CAAGTGCC,binding signal,NKX2-5 [1],"12.3 upbm affinity estimate (log intensity, higher = more binding, comparable within an allelic series)"
same,binding signal,NKX2-6,"10.6 upbm affinity estimate (log intensity, higher = more binding, comparable within an allelic series)"
CGCGAGCC,binding signal,NKX2-5 [1],"8.97 upbm affinity estimate (log intensity, higher = more binding, comparable within an allelic series)"
same,binding signal,NKX2-5 [2],"8.93 upbm affinity estimate (log intensity, higher = more binding, comparable within an allelic series)"
AGACCGCG,binding signal,NKX2-5 [1],"8.9 upbm affinity estimate (log intensity, higher = more binding, comparable within an allelic series)"
same,binding signal,NKX2-5 [2],"8.83 upbm affinity estimate (log intensity, higher = more binding, comparable within an allelic series)"
CTAGTACA,binding signal,NKX2-5 [1],"10.5 upbm affinity estimate (log intensity, higher = more binding, comparable within an allelic series)"
same,binding signal,NKX2-5 [2],"10.6 upbm affinity estimate (log intensity, higher = more binding, comparable within an allelic series)"
CCCGTAGC,binding signal,NKX2-5 [1],"8.54 upbm affinity estimate (log intensity, higher = more binding, comparable within an allelic series)"
same,binding signal,NKX2-5 [2],"8.55 upbm affinity estimate (log intensity, higher = more binding, comparable within an allelic series)"
TATGAAGA,binding signal,NKX2-5 [1],"10.8 upbm affinity estimate (log intensity, higher = more binding, comparable within an allelic series)"
same,binding signal,NKX2-5 [2],"10.7 upbm affinity estimate (log intensity, higher = more binding, comparable within an allelic series)"
CCCGAGGC,binding signal,NKX2-5 [1],"9.04 upbm affinity estimate (log intensity, higher = more binding, comparable within an allelic series)"
same,binding signal,PITX2,"8.01 upbm affinity estimate (log intensity, higher = more binding, comparable within an allelic series)"
same,binding signal,NKX3-2 [3],"10.3 upbm affinity estimate (log intensity, higher = more binding, comparable within an allelic series)"
same,binding signal,NKX2-5 [2],"9.06 upbm affinity estimate (log intensity, higher = more binding, comparable within an allelic series)"
same,binding signal,NKX3-2 [4],"10.4 upbm affinity estimate (log intensity, higher = more binding, comparable within an allelic series)"
ACAGCGCC,binding signal,NKX2-5 [1],"8.89 upbm affinity estimate (log intensity, higher = more binding, comparable within an allelic series)"
same,binding signal,NKX2-5 [2],"8.85 upbm affinity estimate (log intensity, higher = more binding, comparable within an allelic series)"
GCCGGCAA,binding signal,NKX2-5 [1],"9.18 upbm affinity estimate (log intensity, higher = more binding, comparable within an allelic series)"
same,binding signal,NKX2-5 [2],"8.86 upbm affinity estimate (log intensity, higher = more binding, comparable within an allelic series)"
AACGGTGG,binding signal,NKX2-5 [1],"9.06 upbm affinity estimate (log intensity, higher = more binding, comparable within an allelic series)"
same,binding signal,NKX2-5 [2],"8.98 upbm affinity estimate (log intensity, higher = more binding, comparable within an allelic series)"
CACTACAC,binding signal,NKX2-5 [1],"10.6 upbm affinity estimate (log intensity, higher = more binding, comparable within an allelic series)"
same,binding signal,NKX2-5 [2],"10.7 upbm affinity estimate (log intensity, higher = more binding, comparable within an allelic series)"
